Each structure is given as a SMILES string. Results filed as inconclusive are left out. Values without a mark were called inactive. The source made the active and inactive calls. The call rests on the fitted dose curve; in most records, active means well fitted curve in either direction with a large enough effect (not every such curve was filed as active); inconclusive means small, poorly fitted or top-dose-only effect, or another doubt; inactive means flat fitted curve, though single readings scatter.
On the % scale 0 is the no-effect control and ±100 the full control effect.

The target of this assay is Mitogen-activated protein kinase 10 (Mus musculus) (UniProt Q61831). The assay is described as follows: JNK3 AlphaScreen Assay (AID 530).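 Further: kinase came from lysate of stimulated human HepG2 cells; signal reports phosphorylation of biotinylated GST-cJun 1-79 at Ser73 with 10 µM ATP.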 The note with it: JNK3 lysate, c-Jun phosphorylation; series mostly up to 25.6 µM; activity change, negative = inhibition: at the top concentration. The procedure, abridged:
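Activity was read by AlphaScreen after JNK3-containing HepG2 lysate (cytokine pre-activated) phosphorylated biotinylated GST-cJun with 10 uM ATP at room temperature. Phospho-Ser73 cJun antibody with Protein-A acceptor beads provided detection.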
(Alpha assays give light when donor and acceptor beads are brought close together.)
`Cc1cc(NC(=O)C2=C(O)c3ccccc3S(=O)(=O)N2C)no1`: the “activity change, negative = inhibition” value is -5.23%.
Still for that read-out and setting: the result for `CCCNC(C)(C)COC(=O)c1ccccc1` reads -2.22%; that for `CCN(CC)CCOC(=O)C(c1ccccc1)c1ccccc1`, 3.96%; that for `NS(=O)(=O)c1cc2c(cc1C(F)(F)F)NCNS2(=O)=O`, 2.88%.
Turning to `C[C@@H](N)C(=O)O`, the “activity change, negative = inhibition” value was 5.71% [at 57.1 µM].
Same read-out and setting: the result for `CC(C)=CCC/C(C)=C/CO` reads 4.25% [at 11.4 µM]; that for `O=C(O)c1ccccc1C(=O)Nc1ccc(S(=O)(=O)Nc2nccs2)cc1`, 6.32%.
The same measure, in the same setting: the result for `CN/C(=C\[N+](=O)[O-])NCCSCc1csc(CN(C)C)n1` reads 6.93%.
Same read-out and setting: with `CC(C)(C)C(=O)OCOC(=O)[C@@H]1N2C(=O)[C@@H](NC(=O)[C@H](N)c3ccccc3)[C@H]2SC1(C)C` the figure was -3.07%; with `C[N+](C)(C)CC[N+]1(C)Cc2c(Cl)c(Cl)c(Cl)c(Cl)c2C1`, -5.57% [at 57.1 µM]; with `NC(N)=NS(=O)(=O)c1ccc(N)cc1`, 17.5%.
Turning to `O=C(O)c1ccccc1OP(=O)(O)O`, the “activity change, negative = inhibition” value is -0.129%.
Regarding `C[C@@H]1CCC[C@H](C)N1`, the “activity change, negative = inhibition” value is 3.09%.
Regarding `CCOC(=O)[C@H](CCc1ccccc1)N[C@@H](C)C(=O)N1CCC[C@H]1C(=O)O`, the “activity change, negative = inhibition” value was -1.81%.
On the same count and under the same terms, with `O=C1c2ccccc2S(=O)(=O)N1CCCCN1CCN(c2ncccn2)CC1` the figure was 3.63% [at 57.1 µM]; with `COc1ccc(NS(=O)(=O)c2ccc(N)cc2)nn1`, -5.7%; with `NC(=O)CC[C@@H](N)C(=O)O`, 14.4% [at 57.1 µM].
Still for that read-out and setting: with `Cc1cccc(Nc2ccccc2C(=O)O)c1C` the figure was -6.51%; with `Cc1c(NC(C)C)c(=O)n(-c2ccccc2)n1C`, -0.633%; with `NS(=O)(=O)c1ccc(C(=O)O)cc1`, 3.88% [at 11.4 µM].
Turning to `NC(N)=NCCN1CCCCCCC1`, the “activity change, negative = inhibition” value is 9.31%.
For the compound `CCN(CC)CCc1nc(-c2ccccc2)no1`, the “activity change, negative = inhibition” value is -0.928%.
Still for that read-out and setting: with `CC(=O)SC[C@@H](Cc1ccccc1)C(=O)NCC(=O)OCc1ccccc1` the figure was 10.4%; with `COc1ccc2cc(CCC(C)=O)ccc2c1`, 21.5%; with `Cn1c([N+](=O)[O-])cnc1COC(N)=O`, -1.99%.
As for `CN1C(C)(C)CCCC1(C)C`, the compound was called inactive.
As to `CN(C(=O)c1c(O)c2ccccc2n(C)c1=O)c1ccccc1`, the “activity change, negative = inhibition” value is 16.5% [at 57.1 µM].
On the same count and under the same terms, the result for `CCc1cccc(CC)c1NC(=O)CN(CC(=O)O)CC(=O)O` reads -2.72%.

(Values after PubChem BioAssay (NCATS).)
